Screening results (PubChem BioAssay)
FLuc counter – firefly luciferase modulation, counter-screen for miR-21 project. 6.9% of 360,000 active. purified FLuc, Km substrates, luminescence inhibition. P08659. Potency, µM (doses to about 57.5 µM), inactives show at the top dose activity change, negative = inhibition, most hits filed as inhibitors. AID 588342;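 further: plate controls were vehicle for no effect and reference inhibitor for full effect; nearly all actives have a fitted effect of over 55% in size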
Target sequence (P08659 whole entry, looked up): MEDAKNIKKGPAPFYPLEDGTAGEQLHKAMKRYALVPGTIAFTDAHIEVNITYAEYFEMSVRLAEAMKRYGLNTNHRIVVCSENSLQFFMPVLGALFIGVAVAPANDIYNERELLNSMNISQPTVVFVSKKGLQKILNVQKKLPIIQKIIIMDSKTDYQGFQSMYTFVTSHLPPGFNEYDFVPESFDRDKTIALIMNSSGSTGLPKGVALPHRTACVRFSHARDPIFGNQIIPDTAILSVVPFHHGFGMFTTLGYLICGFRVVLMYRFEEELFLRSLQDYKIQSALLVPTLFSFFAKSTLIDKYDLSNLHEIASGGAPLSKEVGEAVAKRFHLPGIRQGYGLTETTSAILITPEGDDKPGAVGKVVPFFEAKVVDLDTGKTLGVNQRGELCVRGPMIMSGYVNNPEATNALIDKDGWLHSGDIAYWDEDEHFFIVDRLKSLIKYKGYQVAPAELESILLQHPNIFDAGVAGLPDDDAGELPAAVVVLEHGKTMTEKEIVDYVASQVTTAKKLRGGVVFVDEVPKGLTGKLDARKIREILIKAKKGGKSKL
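Purified P. pyralis luciferase, 10 nM final, with Km-level 10 uM D-luciferin and 10 uM ATP in 50 mM Tris acetate pH 7.5, 10 mM Mg acetate, 0.01% Tween-20, 0.05% BSA; 6-point qHTS titration about 60 µM downward; luminescence read.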
NPC1 promoter act – NPC1 promoter activation | Huh7 NPC1 promoter luciferase reporter, 24 h | Potency, µM (highest dose often 9.22 µM), for inactives: at the top dose activation, usual class: activators | 2.4% of 320,000 active | AID 485313; further: % of control where 0% means no effect; nearly all actives have a fitted effect of over 60% in size
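Quantitative HTS used a cell-based reporter: Huh7 cells stably bearing the NPC1 promoter upstream of luciferase were treated with compounds for 24 h, and promoter activation was read as luminescence.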
SMN2 splice enh – SMN2 splice variant enhancement; HEK293 SMN2-luciferase splicing reporter, luminescence, 30-36 h; Potency, µM (top dose mostly 46.1 µM), for the others: top-dose activity change, positive = activation, most hits filed as activators; 2.8% of 210,000 active; AID 1458; further: % of control where 0% means no effect; nearly all actives have a fitted effect of over 55% in size
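qHTS luciferase splicing reporter: luminescence rises when SMN2 exon 7 is included in transfected HEK293 cells. Compound exposure lasted 30-36 h at 37C, with 4.5 mM final sodium butyrate as control, followed by a ONE-Glo read.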
Rab9 promoter act – activators of Rab9 promoter | Huh7 Rab9 promoter-luciferase reporter, luminescence, 24 h | Potency, µM (series often up to 9.22 µM), for the others: at the top dose activation, negative = inhibition, hits mostly activators | 2.8% of 320,000 active; further: % of control where 0% means no effect; nearly all actives have a fitted effect of over 60% in size
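Using Huh7 cells stably transfected with Rab9 promoter–luciferase, compounds were incubated 24 h at 37 °C, 5% CO2; luciferase luminescence was read 10 min after reagent addition.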
KinaseGlo FLuc – Kinase-Glo luciferase inhibition (counter-screen) | Potency, µM (series often up to 38.3 µM), inactives show at the highest dose activity change, negative = inhibition, hits mostly inhibitors | AID 1379 | Kinase-Glo luciferase, ATP luminescence, 8 min | Q27757 | 0.28% of 200,000 active; further: on the % scale 0 is the no-effect control and ±100 the full control effect; nearly all actives have a fitted effect of over 60% in size
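Kinase-Glo luciferase light output from ATP and luciferin was measured with 10 uM ATP, within the enzyme's linear range. Buffer: 50 mM imidazole pH 7.2, 50 mM KCl, 7 mM MgCl2, 0.01% Tween 20, 0.05% BSA; luminescence read after 8 min at ambient temperature.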
ELG1 genotox – genotoxicity induction in ELG1-luciferase HEK293T cells. HEK293T ELG1-luciferase reporter, luminescence, 16 h. Potency, µM (highest dose often 46 µM), for inactives: top-dose activity change, positive = activation, actives largely listed as activators. 1.3% of 330,000 active; further: % of control where 0% means no effect; nearly all actives have a fitted effect of over 60% in size
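16 hr compound incubation (37 °C, 5% CO2) of HEK293T cells carrying luciferase-tagged ELG1; luciferase then measured by ONE-Glo luminescence after 30 min at RT.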
* marks the source's active call; other numbers are inactive results; ? = inconclusive; . = no result shown; [ ] = remark or other dose. Most compounds without a hit are left out; they make up all but 7.3% or so of the library. The call rests on the fitted dose curve; in most records, active means well fitted curve in the direction sought with a large enough effect; inconclusive means small, poorly fitted or top-dose-only effect, or another doubt; inactive means no such curve, though single readings can be large; an effect the other way counts as inactive or inconclusive. Potency means the concentration at half of the fitted maximal effect.

SMILES	FLuc counter	NPC1 promoter act	SMN2 splice enh	Rab9 promoter act	KinaseGlo FLuc	ELG1 genotox
Cc1cc(C)n(CC(=O)N/N=C/c2ccc([N+](=O)[O-])s2)n1	4%	0%	-91%	-1%	1%	-16%
O=C(Nc1ccccc1N1CCCC1)c1cccc(-c2cc3ccccc3oc2=O)c1	?	17%	0%	18%	-2%	-5%
COc1cccc(C(=O)Nc2nc(C)cs2)c1	6.7µM*	3.2µM*	11µM*	2.5µM*	-15%	16%
O=C1C(=Cc2ccco2)C(=O)c2ccccc21	13µM*	8%	8%	1%	-20%	2%
Cc1ccc(C)c(N2N=C(C(=O)Nc3ccc(S(=O)(=O)N4CCCC4)cc3)CCC2=O)c1	?	6%	.	-1%	.	13%
Nc1nc(=S)c2ncn([C@@H]3O[C@H](CO)[C@@H](O)[C@H]3O)c2[nH]1	-1%	-2%	.	-8%	.	-17%
Cc1ccccc1C(=O)N1CCC(C(=O)Nc2ccccc2Cl)CC1	1%	3%	.	6%	.	-6%
Cc1ccc(SCCC(=O)Nc2c(C)n(C)n(-c3ccccc3)c2=O)cc1	0%	-1%	-14%	-4%	-2%	0%
COc1ccc(/C=C2\N=C(c3ccccc3)N(c3ccc(C(=O)O)cc3)C2=O)cc1OC	5.4µM*	13%	.	12%	.	14%
O=S(=O)(c1ccc2c(c1)CCN2)N1CCOCC1	1%	-11%	.	-3%	.	4%
CCOc1ccccc1NC(=O)CN(c1cc(C)cc(C)c1)S(=O)(=O)c1c(C)noc1C	-1%	-1%	5%	-6%	3%	1%
O=C(Nc1ccc(OC(F)(F)F)cc1)c1cnc2n(c1=O)CCS2	-11%	?	-55%	14%	1%	7.3µM*
Cn1cc(Br)c(C(=O)N/N=C/c2cc3ccccc3nc2Cl)n1	?	?	.	20%	.	1%
C/C(=N/NC(=O)c1ccccn1)c1ccco1	5.4µM*	0.89µM*	?	0.5µM*	7.1µM*	17%
O=C1c2ccccc2C(=O)N1/N=C/c1ccc(O)c(O)c1O	17µM*	-6%	.	-5%	.	-7%
Fc1ccc(COc2ccc(C(=S)N3CCCC3)cc2)cc1	21µM*	2.2µM*	.	1.3µM*	.	?
Cc1cc(C(=O)CN2CCCC(C)C2)c(C)n1-c1ccc(F)cc1 (stereo not given)	15µM*	?	18µM*	2.5µM*	1%	?
O=C(NC(=O)c1ccccc1O)c1ccc2c(c1)CCO2	1.2µM*	1.4µM*	.	?	.	?
CCOC(=O)Cn1nnc2c(sc3nc4c(c(-c5ccc(Cl)cc5)c32)CCC4)c1=O	2%	0%	-25%	-6%	-6%	-4%
OC(COc1ccccc1)CN1CCN(c2ncccn2)CC1 (stereo not given)	4%	0%	25%	-5%	-1%	1%
CC(C(=O)Nc1ccccc1)N(C)CCOc1ccccc1 (stereo not given)	3%	-2%	.	0%	.	-1%
O=C(/C=C/c1ccco1)NCc1ccc2c(c1)OCO2	?	4%	12%	-1%	1%	0%
Cc1ccc(Nc2ncccc2C(N)=O)cc1[N+](=O)[O-]	12µM*	?	14µM*	3.5µM*	-1%	?
Cc1ccc(/C=N\Nc2nc3ccc(Cl)cc3[nH]2)o1	8.5µM*	2.5µM*	?	4.5µM*	-2%	8%
Cc1ccc(NCC(=O)N/N=C\C(Br)=C\c2ccccc2)cc1	7%	-2%	9%	3%	2%	5%
SMILES	FLuc counter	NPC1 promoter act	SMN2 splice enh	Rab9 promoter act	KinaseGlo FLuc	ELG1 genotox
CCOc1cc(/C=N/NC(=O)Nc2ccccc2)ccc1O	9.5µM*	14%	.	?	-4%	?
CCOc1ccc(C(=O)Nc2nnn(CC)n2)cc1	12µM*	4µM*	.	4µM*	.	10µM*
CCC1CCCCN1CCCNC(=O)c1ccc2nc(N3CCC(C)CC3)sc2c1 (stereo not given)	?	-13%	.	-38%	.	0.16µM*
O=C(Nc1cccc(Cl)c1)O/N=C\c1ccncc1	?	-1%	.	1%	-5%	0%
COc1cccc(NC(=O)Nc2ccc(C(C)(C)C)cc2)c1	3µM*	?	11µM*	?	-2%	-9%
COc1ccccc1N1CCN(C(=O)c2cc(C(C)(C)C)oc2C)CC1	6%	2%	.	-2%	.	-6%
C/C(=N\Nc1nc(N2CCOCC2)nc(N2CCOCC2)n1)c1cccs1	2%	0%	-3%	-8%	-3%	-2%
Cc1ccc(NC(=O)c2ccc(OC(=O)c3ccco3)cc2)cc1	-11%	2µM*	13µM*	2.8µM*	5%	8.2µM*
CCc1ccc2oc(-c3ccc(C)c(NC(=O)c4cc([N+](=O)[O-])ccc4N4CCOCC4)c3)nc2c1	1.7µM*	.	16%	.	.	.
CC(=O)c1c[nH]c(C(=O)Nc2ccc(N3CCCCCC3)cc2)c1	.	-2%	.	13%	.	12%
Nc1ccc2nc(CCc3ccccc3)[nH]c2c1	?	20%	?	?	-5%	15%
CCc1ccc(C(=O)NNC(=O)c2ccc(OCC(=O)N3CCOCC3)c(OC)c2)cc1	0%	-6%	.	-12%	.	0%
CS(=O)(=O)N(CC(=O)N1CCc2ccccc2C1)c1ccc2c(c1)OCO2	1%	0%	8%	1%	5%	0%
CCc1nc2ccc(Cc3ccc4nc(CC)[nH]c4c3)cc2[nH]1	12µM*	-1%	.	10%	.	0%
Cc1cccc(NC(=O)c2ccc(OC3CSC3)cc2)c1	1.9µM*	2.5µM*	18µM*	4µM*	?	10µM*
COc1ccc(N=Cc2c(O)ccc3ccccc23)cc1	13µM*	-2%	.	-3%	-3%	-10%
CCN(CC)S(=O)(=O)c1nnc(NC(=O)c2ccc(C(C)C)cc2)s1	9.5µM*	.	.	.	.	.
Cc1ccc(S(=O)(=O)Nc2ccccc2CNC2CCCCC2)cc1	-1%	-1%	1%	-2%	2%	-4%
O=C(O)c1ccc(/C=N/NC(=O)c2cc(-c3ccc4c5c(cccc35)CC4)n[nH]2)cc1	21µM*	-4%	4%	-7%	0%	-2%
CCCCn1c(N)c(N(CC(C)C)C(=O)CSc2n[nH]c(-c3ccc(C)cc3)n2)c(=O)[nH]c1=O	11µM*	1%	.	0%	.	4%
CC(=O)Nc1ccc(NC(=O)COC(=O)CCCc2c[nH]c3ccccc23)cc1	-14%	-1%	.	-2%	.	-3%
COC(=O)c1sc(NC(=O)c2ccc(C)o2)nc1C	5.4µM*	?	1.6µM*	2.8µM*	6.3µM*	?
O=C1c2ccccc2-c2nnc(-c3ccc(O)cc3)cc21	0.54µM*	0.63µM*	6.3µM*	0.5µM*	11µM*	?
